From PubChem BioAssay (Tox21)
Inconclusive results are not listed. A call without a number means that no potency is given here. A number with no mark means an inactive call. The source made the active and inactive calls. Calls come from the whole dose curve; as a rule, active = well fitted activation curve with a large enough effect; inconclusive = small, poorly fitted or top-dose-only effect; inactive = flat fitted curve, though single readings scatter.

Assay: qHTS assay to identify small molecule phospholipidosis (PLD) inducers (AID 1259344)
Conditions: HepG2 phospholipidosis, LipidTOX Red imaging, 24 h; series mostly up to 38.3 µM
Source text: National Center for Advancing Translational Sciences [NCATS]
Drug-induced Phospholipidosis (PLD) caused by cationic amphiphilic drugs is characterized by the appearance of unicentric or multicentric-lamellar bodies when viewed under electron microscope. Electron microscopy is the gold standard method for PLD detection, however, this method is time-consuming and labor intensive, making it unsuitable for evaluating a large set of compounds. A cell-based phospholipidosis assay has been developed using the LipidTox reagent in HepG2 cells and miniaturized into a 1536-well plate format. Drug induced phospholipid accumulation is stained with the LipidTox dyes in red color which then is determined using an automated high content screening system.
HepG2 cells are dispensed at 900 cells/3 uL/well into Collagen I-coated 1536-well black-wall/clear-bottom assay plates (Greiner Bio-One, Monroe, NC) using the Multidrop Combi 8 channel dispenser (Thermo Fisher, Waltham, MA, USA). The assay plates are incubated at 37 C for 4 hours to allow the cell attachment. 3 uL of 1:500 LipidTOX Red dye is added using the dispenser, and then 23 nL compounds are added via a Wako Pintool station (Wako Automation, San Diego, CA). Amiodarone, a known PLD inducer, was used as a positive control and DMSO was used as a negative control. The assay plates were then incubated at 37 C for 24 hours.
For fixations, 4 uL of 8% paraformaldehyde fixative solution containing 10 ug/mL Hoechst 33342 in Dulbecco's phosphate-buffered saline (DPBS) is added using a Kalypsys washer/dispenser (Kalypsys, San Diego, CA, USA). After incubation at room temperature for 30 min, the assay plates are washed once with DPBS using a Kalypsys washer/dispenser. The assay plates are then sealed and stored at 4 C before imaging. The fluorescence intensities (595 nm excitation, 615 nm emission for LipidTOX; 352 nm excitation, 461 nm emission for Hoechst 33342) are measured using an ImageXpress Micro Widefield High Content Screening System (Molecular Devices, Sunnyvale, CA, USA) with a 20x Plan Fluor objective. Images are acquired for one site in each well and analyzed with the MetaXpress software (Molecular Devices) using the Transfluor module. Several algorithmic outputs, such as pit count per well, pit count per cell, pit integrated intensity per well, and pit integrated intensity per cell, are used for quantitative image analysis for PLD.

Row | Structure (SMILES) | Potency | PLD induction
1 | COc1ccc(CCNCC(O)COc2cccc(C)c2)cc1OC (stereo not given) | inactive | 
2 | CC(CN1c2ccccc2Sc2cccnc21)N(C)C (stereo not given) | inactive | 
3 | C[C@@H]1CCC2[C@@H](C)[C@@H](O)O[C@@H]3O[C@@]4(C)CC[C@@H]1[C@@]23OO4 (stereo not given in full) | inactive | 
4 | CC(/C=C/C=C(\C)C(=O)O[C@@H]1O[C@H](CO[C@@H]2O[C@H](CO)[C@@H](O)[C@H](O)[C@H]2O)[C@@H](O)[C@H](O)[C@H]1O)=C\C=C\C=C(C)\C=C\C=C(/C)C(=O)O[C@@H]1O[C@H](CO[C@@H]2O[C@H](CO)[C@@H](O)[C@H](O)[C@H]2O)[C@@H](O)[C@H](O)[C@H]1O | inactive | 
5 | CCCC(=O)Nc1c(I)cc(I)c(CC(CC)C(=O)O)c1I (stereo not given) | inactive | 
6 | [O]=[Bi][O][Bi]=[O] | inactive | 
7 | CC(CN(C)C)CN1c2ccccc2S(=O)(=O)c2ccccc21 (stereo not given) | inactive | 
8 | Cc1c(Cl)cccc1Nc1ncccc1C(=O)O | inactive | 
9 | CN1[C@@H]2CCC[C@H]1CC(NC(=O)c1nn(C)c3ccccc13)C2 (stereo not given in full) | inactive | 
10 | CC(=O)OC[C@H]1O[C@@H](O[C@H]2[C@H](O)[C@@H](OC(=O)c3ccccc3C(=O)O)[C@H](O)O[C@@H]2COC(C)=O)[C@H](O)[C@@H](OC(=O)c2ccccc2C(=O)O)[C@@H]1O |  | 5.14% [at 0.306 µM]
11 | CNC(=O)[C@H](Cc1c[nH]c2ccccc12)NC(=O)[C@@H](CC(=O)NO)CC(C)C | inactive | 
12 | CC(Oc1ccccc1)C(=O)N[C@@H]1C(=O)N2[C@@H]1SC(C)(C)[C@@H]2C(=O)O (stereo not given in full) | inactive | 
13 | CCOC(=O)CCC(=O)O[C@H]1[C@H](O[C@@H]2[C@@H](C)[C@H](O[C@H]3C[C@@](C)(OC)[C@@H](O)[C@H](C)O3)[C@@H](C)C(=O)O[C@H](CC)[C@@](C)(O)[C@H](O)[C@@H](C)C(=O)[C@H](C)C[C@@]2(C)O)O[C@H](C)C[C@@H]1N(C)C | inactive | 
14 | CC#CCC(C)[C@H](O)/C=C/[C@@H]1[C@H]2c3cccc(CCCC(=O)O)c3O[C@H]2C[C@H]1O (stereo not given in full) | inactive | 
15 | CCCCCCCCCCCCCCCCCC(=O)[O][Al] | inactive | 
16 | Cc1onc(-c2ccccc2)c1C(=O)N[C@@H]1C(=O)N2[C@@H]1SC(C)(C)[C@@H]2C(=O)O |  | -3.09% [at 7.66 µM]
17 | COc1cc([C@@H]2c3cc4c(cc3C(O[C@@H]3O[C@@H]5COC(c6cccs6)O[C@H]5[C@H](O)[C@H]3O)C3COC(=O)[C@@H]32)OCO4)cc(OC)c1O (stereo not given in full) | inactive | 
18 | COc1cc(Br)c(C[N+]2(CCOCCC3CCC4CC3C4(C)C)CCOCC2)cc1OC (stereo not given) | inactive | 
19 | Cc1ccccc1CNc1ncnc2c1ncn2[C@@H]1O[C@H](CO)[C@@H](O)[C@H]1O | inactive | 
20 | C=CCCCCCCCCC(=O)OC | inactive | 

Row | Structure (SMILES) | Potency | PLD induction
21 | CC(C)[C@@H](C)/C=C/[C@@H](C)[C@H]1CC[C@H]2/C(=C/C=C3\C[C@@H](O)CC[C@@H]3C)CCC[C@]12C | inactive | 
22 | CCC(C)(C)OC(=O)N[C@@H](Cc1c[nH]c2ccccc12)C(=O)N[C@@H](CCSC)C(=O)N[C@@H](CC(=O)O)C(=O)N[C@@H](Cc1ccccc1)C(N)=O | inactive | 
23 | CCN(CC)CCOC(=O)c1ccc(N)cc1Cl | inactive | 
24 | O=S(O)CNc1ccc(S(=O)(=O)c2ccc(NCS(=O)O)cc2)cc1 | inactive | 
25 | CO/N=C(\C(=O)N[C@@H]1C(=O)N2C(C(=O)OCOC(=O)C(C)(C)C)=C(/C=C\c3scnc3C)CS[C@H]12)c1csc(N)n1 |  | -0.933% [at 7.66 µM]
26 | CO[C@H]1C[C@@H]2CC[C@@H](C)[C@@](O)(O2)C(=O)C(=O)N2CCCC[C@H]2C(=O)O[C@H]([C@H](C)C[C@@H]2CC[C@@H](OC(=O)C(C)(CO)CO)[C@H](OC)C2)CC(=O)[C@H](C)/C=C(\C)[C@@H](O)[C@@H](OC)C(=O)[C@H](C)C[C@H](C)/C=C/C=C/C=C/1C | inactive | 
27 | CNC(=O)c1c(I)c(C(=O)NCC(=O)Nc2c(I)c(C(=O)O)c(I)c(C(=O)NCCO)c2I)c(I)c(N(C)C(C)=O)c1I | inactive | 
28 | C[C@@](Cc1ccc(O)c(O)c1)(NN)C(=O)O | inactive | 
29 | Cc1cccc(C)c1NC(=O)NC1=CCCN1C | inactive | 
30 | CCC(=O)Oc1ccc2c(c1)CC[C@@H]1[C@@H]2CC[C@]2(C)[C@@H](OC(=O)CC)CC[C@@H]12 | inactive | 
31 | CC(=O)Nc1c(I)c(C(=O)N[C@H]2C(O)O[C@H](CO)[C@@H](O)[C@@H]2O)c(I)c(N(C)C(C)=O)c1I (stereo not given in full) | inactive | 
32 | CNCC(O)c1ccc(OC(=O)C(C)(C)C)c(OC(=O)C(C)(C)C)c1 (stereo not given) | inactive | 
33 | Cc1ncc(COP(=O)(O)O)c(CN)c1O |  | -1.52% [at 7.66 µM]
34 | CN1CCN(C(c2ccccc2)c2ccc(Cl)cc2)CC1 (stereo not given) | inactive | 
35 | N[C@@H](C(=O)N[C@@H]1C(=O)N2C(C(=O)O)=C(CSc3cn[nH]n3)CS[C@H]12)c1ccc(O)cc1 | inactive | 
36 | CC(C)(C)CC(C)(C)c1cc(Cc2cc(C(C)(C)CC(C)(C)C)cc(-n3nc4ccccc4n3)c2O)c(O)c(-n2nc3ccccc3n2)c1 | inactive | 
37 | Cc1cc(C)c(NC(=O)C[C@H](CC(=O)O)c2cccc3ccccc23)c(C(=O)N2CCC3(CCCC3)CC2)c1 | inactive | 
38 | C[C@@H](O)[C@H]1C(=O)N2C(C(=O)[O-])=C(SC3Cn4cnc[n+]4C3)[C@H](C)[C@H]12 (stereo not given in full) | inactive | 
39 | C[C@]12C=CC(=O)C=C1CC[C@@H]1[C@@H]2[C@@H](O)C[C@@]2(C)[C@H]1CC[C@]2(O)C(=O)COC(=O)CCC(=O)O | inactive | 
40 | CCCCCc1ccc(C)cc1O | inactive | 
